The entries come from a sample that favours hits as a whole.
FBPA Giardia inh = inhibitors of Giardia lamblia fructose-1,6-bisphosphate aldolase; actives 0.71% (n = 290,000); purified Giardia FBPA; A8B2U2; AID 2451; Potency, µM (titrated, usually from 59.6 µM), for inactives: top-dose activity, negative = inhibition, usual class: inhibitors; note: potency is the fitted concentration of half-maximal effect; % is set by controls: 0 for no effect and ±100 for the full control effect; nearly all actives have a fitted effect of over 55% in size
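Giardia FBPA (40 nM reagent) was preincubated 10 min at RT with compound (up to 57.5 uM final), then substrate plus GAPDH/TPI/NAD/arsenate coupling system with diaphorase/resazurin was added; resorufin fluorescence (525/598 nm) was read after 20 min.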
LmPK inhibitor = LmPK (Leishmania mexicana) enzyme inhibition; Q27686; purified LmPK, Kinase-Glo ATP luminescence, 1 h; Potency, µM (highest dose often 57.5 µM), for inactives: at the highest dose activity change, negative = inhibition, hits mostly inhibitors; actives 0.37% (n = 290,000); AID 1721; note: potency is the fitted concentration of half-maximal effect; % is set by controls: 0 for no effect and ±100 for the full control effect
Target sequence (Q27686 whole entry, looked up): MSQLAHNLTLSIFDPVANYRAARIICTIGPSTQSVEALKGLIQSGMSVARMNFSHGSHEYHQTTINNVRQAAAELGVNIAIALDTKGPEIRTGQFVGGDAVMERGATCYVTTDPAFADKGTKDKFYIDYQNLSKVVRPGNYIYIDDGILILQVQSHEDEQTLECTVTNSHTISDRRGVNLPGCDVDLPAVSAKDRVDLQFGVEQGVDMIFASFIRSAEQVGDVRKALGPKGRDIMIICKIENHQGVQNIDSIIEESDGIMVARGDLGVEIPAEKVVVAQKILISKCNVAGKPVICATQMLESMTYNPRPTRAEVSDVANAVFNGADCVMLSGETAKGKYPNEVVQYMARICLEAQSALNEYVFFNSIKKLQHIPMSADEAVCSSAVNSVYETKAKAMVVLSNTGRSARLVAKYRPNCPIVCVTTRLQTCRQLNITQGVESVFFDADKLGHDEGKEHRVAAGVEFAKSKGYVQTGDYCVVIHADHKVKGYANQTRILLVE
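In 50 mM imidazole pH 7.2 with 7 mM MgCl2, LmPK (0.1 nM) turned over PEP (0.5 mM) and ADP (0.1 mM) for 1 h at room temperature. Luciferase read-out of ATP.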
Cycloheximide cs = counter-screen for Shiga toxin inhibitors: cycloheximide protein synthesis inhibition. AID 2314. actives 12% (n = 300,000). cell reporter, cycloheximide protein synthesis inhibition counterscreen. max response, %; in the data active = max response mostly above about 13%, no sharp cut-off; inactive = mostly below about 14%; note: read at 38.3 µM for the half of the compounds with a filed dose; 0% is about no effect
Tb PYK inh = blocks Trypanosoma brucei pyruvate kinase; Q57TT1; TbPYK enzyme, Kinase-Glo Plus ATP luminescence, 45 min; Potency, µM (top dose mostly 76.8 µM), for inactives: top-dose activity, negative = inhibition, actives largely listed as inhibitors; actives 0.12% (n = 410,000); AID 624173; note: potency is the fitted concentration of half-maximal effect; % is set by controls: 0 for no effect and ±100 for the full control effect; nearly all actives have a fitted effect of over 50% in size
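In this concentration-response screen, enzyme-free wells defined baseline while DMSO plates tracked drift. Each reaction combined TbPYK, substrate, compound and 130 uM ADP for 45 min at room temperature. Kinase-Glo Plus luminescence gave the signal.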
Sm TGR inh = inhibitors of Schistosoma mansoni thioredoxin glutathione reductase | actives 3% (n = 360,000) | purified TGR, DTNB reduction, TNB absorbance 405 nm | Potency, µM (titrated, usually from 114 µM), for inactives: at the highest dose activity change, negative = inhibition, usual class: inhibitors; note: potency is the fitted concentration of half-maximal effect; % is set by controls: 0 for no effect and ±100 for the full control effect; nearly all actives have a fitted effect of over 60% in size
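First, TGR (20 nM dispensed) and NADPH were mixed with compound. Second, a 15 min room-temperature incubation followed. Third, further NADPH and then DTNB were added to start the reaction. Finally, TNB absorbance was monitored kinetically.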
Shiga toxin inh = Shiga toxin inhibition. Vero cells, Shiga toxin protein synthesis inhibition reporter. inhibition, % at 38.7 µM. AID 2315. actives 9.2% (n = 290,000); in the data active = inhibition mostly above about 28%, no sharp cut-off; inactive = mostly below about 43%; note: 0% is about no effect
* marks the source's active call; other numbers are inactive results; [ ] = dose if it differs, or a comment. Unless noted, calls come from the whole dose curve; as a rule, active = well fitted curve in the direction sought with a large enough effect; inconclusive = small, poorly fitted or top-dose-only effect, or another doubt; inactive = no such curve, though single readings can be large; an effect the other way counts as inactive or inconclusive.

Screening CC(C)(C)c1ccc(C(=O)Nc2cccc([N+](=O)[O-])c2)cc1 returned FBPA Giardia inh -22%, LmPK inhibitor 2%, Cycloheximide cs 86*, Tb PYK inh 3%, Sm TGR inh -4% and Shiga toxin inh 96*.
For CC(=O)N1CCOc2ccc(S(=O)(=O)NC(C)c3ccccc3)cc21 (centres undefined) the results were FBPA Giardia inh -4%, LmPK inhibitor 1%, Cycloheximide cs 1, Tb PYK inh -3%, Sm TGR inh -18% and Shiga toxin inh -2.
For Clc1ccc(OCCSc2ncccn2)cc1 the results were FBPA Giardia inh -1%, LmPK inhibitor 1%, Cycloheximide cs 55*, Tb PYK inh -25%, Sm TGR inh 5% and Shiga toxin inh 117*.
Cc1ccc(CNC(=O)Cc2noc3ccccc23)cc1 was read as FBPA Giardia inh 14%, LmPK inhibitor -1%, Cycloheximide cs 33*, Tb PYK inh 6%, Sm TGR inh 33% and Shiga toxin inh 51*.
For COc1ccc(C(=O)c2coc3ccc(O)c(CN4CCCC4)c23)cc1 the results were FBPA Giardia inh 2%, LmPK inhibitor 0%, Cycloheximide cs -2, Tb PYK inh 1%, Sm TGR inh 2% and Shiga toxin inh -5.
`Cc1ccc(-n2ncc(C(=O)Nc3ccc4c(c3)OCCO4)c2C2CCN(C(=O)OC(C)(C)C)CC2)cc1C` gave Tb PYK inh 0%[15.4 µM] and Sm TGR inh -1%.
`COc1ccc(-c2nc(S(=O)(=O)c3ccccc3)c(N3CCOCC3)o2)cc1` gave FBPA Giardia inh -22%, LmPK inhibitor 0%, Cycloheximide cs -2, Tb PYK inh 7%, Sm TGR inh 40µM* and Shiga toxin inh -12.
For CCN1CCN(CC(=O)n2c3c(c4ccccc42)CC(C)CC3)CC1 (centres undefined) the results were FBPA Giardia inh -8%, LmPK inhibitor 2%, Cycloheximide cs -3, Tb PYK inh -1%, Sm TGR inh -25% and Shiga toxin inh -9.
O=C(O)c1cc(/C=C/c2ccc(N3CCOCC3)c([N+](=O)[O-])c2)nc2ccccc12 was read as FBPA Giardia inh -7%, LmPK inhibitor inconclusive, Cycloheximide cs -4, Tb PYK inh -5%, Sm TGR inh -3% and Shiga toxin inh -9.
`O=[N+]([O-])c1ccc(N2CCCCC2)cc1NCCOc1ccccc1` gave FBPA Giardia inh 3%, LmPK inhibitor 0%, Cycloheximide cs -2, Tb PYK inh -3%, Sm TGR inh 5% and Shiga toxin inh -3.
`CCC(CO)NC(=O)C(=O)Nc1c2c(nn1-c1ccc(F)cc1)CSC2` (centres undefined) gave Tb PYK inh 2% and Sm TGR inh -26%.
`C(#Cc1ccccc1)Cn1nnc2ccccc21` gave FBPA Giardia inh -4%, LmPK inhibitor 3%, Cycloheximide cs 37*, Tb PYK inh 4%, Sm TGR inh -13% and Shiga toxin inh 49*.

From PubChem
